Assay results: PubChem BioAssay (NCATS)
Records with an inconclusive call do not appear. The source made the active and inactive calls. Unless noted, calls follow the shape of the dose curve; as a rule, active = well fitted curve in either direction with a large enough effect (not every such curve was filed as active); inconclusive = small, poorly fitted or top-dose-only effect, or another doubt; inactive = flat fitted curve, though single readings scatter.

Tests used:
[1] = AP1 Signaling Pathway (AID 357); conditions: ME-180 AP-1-bla reporter, EGF-induced, beta-lactamase ratio, 5 h; at 17.2 µM (top of the series) unless noted;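 also: ME-180 reporter cells stimulated with EGF at its EC50 level; % is scaled to controls: 0 for no effect and ±100 for the full control effect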
In short: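 Cells are seeded overnight, exposed to compound titrations and an EC50 level of EGF for 5 hours at 37 °C, then loaded with CCF4 dye for 2.5 hours. Beta-lactamase activity under the AP-1 element is read as a blue/green ratio.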

[2] = NFAT Signaling Pathway (AID 444); conditions: Jurkat NFAT-bla M1, carbachol, beta-lactamase ratio, 5 h; at 17.2 µM (top of the series) unless noted;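 also: carbachol stimulus at about its EC50 of 1 µM final; % is scaled to controls: 0 for no effect and ±100 for the full control effect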
In short: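 Jurkat cells carrying an NFAT-driven β-lactamase reporter and co-transfected muscarinic M1 receptor were treated with compound plus carbachol (1 uM final, an EC50 level) for 5 h at 37 °C. CCF4 loading followed for 1 h at RT; 460/530 nm ratio gave %activity.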

[3] = Stat Signaling Pathway (AID 446); conditions: ME-180 SIE beta-lactamase reporter, IL-6 stimulated, 5 h; at 17.2 µM (top of the series) unless noted;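 also: ME-180 cervical cancer cells given 40 pM IL-6 alongside compound; SIE-controlled beta-lactamase reporter measured as 460/530 nm FRET emission ratio; % is scaled to controls: 0 for no effect and ±100 for the full control effect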
In short: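 Screening format detects activators and inhibitors alike: ME-180 SIE-bla cells stimulated at 40 pM IL-6 for 5 hrs with compound, then dual-emission beta-lactamase read at 405 nm excitation.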

[4] = target: Glucocorticoid receptor (Homo sapiens) (UniProt P04150); assay: GR-GFP Redistribution (AID 450;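 active = compounds whose dose series gives a full or clear partial fitted curve of increased nuclear translocation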; also: potency is read from the fitted curve at half-maximal effect)
Glucocorticoid receptor (Homo sapiens), sequence (P04150 whole entry, looked up): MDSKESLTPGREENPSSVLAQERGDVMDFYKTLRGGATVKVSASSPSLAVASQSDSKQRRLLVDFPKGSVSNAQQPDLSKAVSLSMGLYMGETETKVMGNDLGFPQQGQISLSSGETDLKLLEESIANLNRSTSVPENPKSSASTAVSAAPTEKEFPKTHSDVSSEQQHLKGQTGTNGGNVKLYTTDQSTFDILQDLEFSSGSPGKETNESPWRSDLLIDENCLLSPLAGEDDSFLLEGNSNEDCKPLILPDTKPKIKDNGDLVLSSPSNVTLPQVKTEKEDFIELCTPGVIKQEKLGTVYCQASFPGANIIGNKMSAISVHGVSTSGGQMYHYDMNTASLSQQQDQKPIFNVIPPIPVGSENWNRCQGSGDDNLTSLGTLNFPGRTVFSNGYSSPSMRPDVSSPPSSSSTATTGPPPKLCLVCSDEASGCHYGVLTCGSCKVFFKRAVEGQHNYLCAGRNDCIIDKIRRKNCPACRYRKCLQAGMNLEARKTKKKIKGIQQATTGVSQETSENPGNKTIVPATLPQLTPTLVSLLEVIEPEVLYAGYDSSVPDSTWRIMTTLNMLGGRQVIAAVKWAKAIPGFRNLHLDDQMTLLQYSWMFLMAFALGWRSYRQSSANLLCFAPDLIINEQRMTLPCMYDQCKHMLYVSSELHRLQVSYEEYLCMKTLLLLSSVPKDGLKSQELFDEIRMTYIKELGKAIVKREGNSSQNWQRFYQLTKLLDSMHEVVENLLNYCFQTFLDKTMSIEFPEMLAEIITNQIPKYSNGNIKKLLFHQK

C#CC1CN(Cc2ccccc2)CC(C#C)N1C (stereo not given)
inactive: activity change, negative = inhibition [1] 9.35% | activity change, negative = inhibition [2] -2.08% | activity, negative = inhibition [3] 9.92% | Potency [4] > 20.6 µM

CCc1cccc(C)c1N(C(=O)Cn1c(=O)[nH]c2ccccc21)C(C)COC (stereo not given)
inactive: activity change, negative = inhibition [1] -2.33% | activity change, negative = inhibition [2] 17.7% | activity, negative = inhibition [3] -1.06% | Potency [4] > 20.6 µM

O=C(O)CCc1nn2cc(-c3ccccc3)nc2[nH]c1=O
inactive: activity change, negative = inhibition [1] 6.39% | activity change, negative = inhibition [2] -22.2% | activity, negative = inhibition [3] 10.5% | Potency [4] > 20.6 µM

CSc1nnc(C)c(=O)[nH]1
inactive: activity change, negative = inhibition [1] -4.3% | activity change, negative = inhibition [2] -8.38% | activity, negative = inhibition [3] 14.8% | Potency [4] > 20.6 µM

CCOc1nc(SCCOc2ccccc2)nc(N(C)C)n1
inactive: activity change, negative = inhibition [1] -22.1% | activity change, negative = inhibition [2] 28% | activity, negative = inhibition [3] 8.95% | Potency [4] > 20.6 µM

CCC(=O)Nc1ccc(-c2nnc(-c3ccccc3)o2)cc1
inactive: activity change, negative = inhibition [1] 0.816% | activity change, negative = inhibition [2] 4.89% | activity, negative = inhibition [3] -0.000551% | Potency [4] > 20.6 µM

COc1ccc(OC)c(C2/C(=C(/O)c3ccccc3)C(=O)C(=O)N2Cc2ccco2)c1 (stereo not given)
inactive: activity change, negative = inhibition [1] -4.43% | activity change, negative = inhibition [2] 6% | activity, negative = inhibition [3] -9.05% | Potency [4] > 20.6 µM

C[C@@H]1C[C@H](Nc2ccccc2)c2ccccc2N1C(=O)c1cccnc1
inactive: activity change, negative = inhibition [1] 5.62% | activity change, negative = inhibition [2] -3.58% | activity, negative = inhibition [3] -2.73% | Potency [4] > 20.6 µM

CC(O)CNc1nc2c(c(=O)n(C)c(=O)n2C)n1Cc1cccc(C(F)(F)F)c1 (stereo not given)
inactive: activity change, negative = inhibition [1] -10.4% | activity change, negative = inhibition [2] 4.56% | activity, negative = inhibition [3] -0.279% | Potency [4] > 20.6 µM

CC1(C)Cc2c(sc3[nH]c(=S)n(Cc4ccco4)c(=O)c23)CO1
inactive: activity change, negative = inhibition [1] -2.74% | activity change, negative = inhibition [2] -5.17% | activity, negative = inhibition [3] -8.92% | Potency [4] > 20.6 µM

CC1(C)Cc2c(sc3c4nnnn4c4nnnn4c23)CO1
active: activity change, negative = inhibition [2] -96.8%
inactive: activity change, negative = inhibition [1] -28.3% | activity, negative = inhibition [3] -26.4% | Potency [4] > 20.6 µM

CN1C(=S)SC(N(O)C(=O)Nc2ccccc2)C1(C)C (stereo not given)
inactive: activity change, negative = inhibition [1] 1.19% | activity change, negative = inhibition [2] -13.4% | activity, negative = inhibition [3] 2.19% | Potency [4] > 20.6 µM

Cc1sccc1C1C(C#N)=C(N)SC(N)=C1C#N
inactive: activity change, negative = inhibition [1] -12.4% | activity change, negative = inhibition [2] 15% | activity, negative = inhibition [3] -25.4% | Potency [4] > 20.6 µM

O=C(Nc1ccc2c(c1)OCO2)c1cncc(Br)c1
inactive: activity change, negative = inhibition [1] -12.1% | activity change, negative = inhibition [2] -3.16% | activity, negative = inhibition [3] -14.9% | Potency [4] > 20.6 µM

COc1ccccc1-c1nnc2sc(COc3ccccc3)nn12
inactive: activity change, negative = inhibition [1] -9.17% | activity change, negative = inhibition [2] 13.4% | activity, negative = inhibition [3] -10.5% | Potency [4] > 20.6 µM

COc1ccc(C=NCCCN2CCOCC2)cc1
inactive: activity change, negative = inhibition [1] -8.54% | activity change, negative = inhibition [2] -2.1% | activity, negative = inhibition [3] -3.86% | Potency [4] > 20.6 µM

COC(=O)CC1=C(C(=O)OC)C(c2cccc(OCC(N)=O)c2)C(C#N)=C(N)O1 (stereo not given)
inactive: activity change, negative = inhibition [1] 26.1% | activity change, negative = inhibition [2] -17.4% | activity, negative = inhibition [3] 6.6% | Potency [4] > 20.6 µM

CN(C)CC(O)COc1cccc(OCC(O)CN(C)C)c1 (stereo not given)
inactive: activity change, negative = inhibition [1] 1.26% | activity change, negative = inhibition [2] -0.493% | activity, negative = inhibition [3] 3.74% | Potency [4] > 20.6 µM

O=C(CCC(=O)CCN1CCCCC1)CCN1CCCCC1
inactive: activity change, negative = inhibition [1] 13.9% | activity, negative = inhibition [3] 1.96% | Potency [4] > 20.6 µM
active: activity change, negative = inhibition [2] -120%

CCCCOc1ccc(CN(C)c2ncnc(N)n2)cc1
inactive: activity change, negative = inhibition [1] -9.35% | activity change, negative = inhibition [2] -11.6% | activity, negative = inhibition [3] 8.02% | Potency [4] > 20.6 µM

c1cc2c(cc1C1=Nn3c(nnc3C3CCCCC3)SC1)OCO2
inactive: activity change, negative = inhibition [1] -22.3% | activity change, negative = inhibition [2] 14.4% | activity, negative = inhibition [3] -7.03% | Potency [4] > 20.6 µM

CCOC(=O)c1[nH]c2cc3c(cc2c1NC(=O)CN1CCC(C)CC1)OCO3
inactive: activity change, negative = inhibition [1] -11.2% | activity change, negative = inhibition [2] 3.83% | activity, negative = inhibition [3] -3.19% | Potency [4] > 20.6 µM

COCCCn1c2nc3ccccc3nc2c2c(=O)n(-c3ccccc3OC)c(C)nc21
inactive: activity change, negative = inhibition [1] -7.38% | activity change, negative = inhibition [2] -8.29% | activity, negative = inhibition [3] 5.28% | Potency [4] > 20.6 µM

C=CCn1cnc2c(c1=O)c1nc3ccccc3nc1n2-c1ccc(Cl)cc1
inactive: activity change, negative = inhibition [1] 8.09% | activity change, negative = inhibition [2] -0.571% | activity, negative = inhibition [3] -1.17% | Potency [4] > 20.6 µM

CCOC(=O)c1c(NC(=O)CN2CCOCC2)sc2c1CC(C)(C)OC2
inactive: activity change, negative = inhibition [1] -15.6% | activity change, negative = inhibition [2] 12.7% | activity, negative = inhibition [3] -6.32% | Potency [4] > 20.6 µM
